The values that follow come from published antibiotic growth screens (doi:10.1016/j.cell.2020.01.021).

Whole data set: some 2,300 compounds, median “relative growth” near 1, cut for the lowest 2% near 0.046. The list is a sample of the results.

The experiment deals with E. coli BW25113. Put plainly: relative growth (fraction of control); higher = less inhibition. The settings on record: 50 µM.
`CC12CCC3C(=CCc4cc(O)ccc43)C1CCC2=O` (stereo unspecified) came in with a relative growth of 0.988.

`CCC1OC(=O)C(C)C(OC2CC(C)(OC)C(O)C(C)O2)C(C)C(OC2OC(C)CC(N(C)C)C2O)C(C)(O)CC(C)C(=O)C(C)C(O)C1(C)O.CCCCCCCCCCCCCCCCCC(=O)O` (stereo unspecified): the relative growth was 0.665.

`NCCCC(N)C(=O)O.NCCCC(N)C(=O)O.O=C(O)CCC(=O)C(=O)O` displayed a relative growth of 1.09.

Compound `C=CC1CN2CCC1CC2C(O)c1ccnc2ccc(OC)cc12` (stereo unspecified) gave a relative growth of 1.02.

In turn, `Cc1ccsc1C=CC1=NCCCN1C.O=C(O)CC(O)(CC(=O)O)C(=O)O` had a relative growth of 0.986.

The compound `CN(C)C1C(O)=C(C(N)=O)C(=O)C2(O)C(O)=C3C(=O)c4c(O)cccc4C(C)(O)C3CC12.Cl` (stereo unspecified) yielded a relative growth of 0.0522.

In the case of `CN1CCN(C2=Nc3ccccc3Oc3ccc(Cl)cc32)CC1.O=C(O)CCC(=O)O`, the relative growth turned out to be 1.08.

For the compound `C#CCCCCCCCCCCCC(O)CC(O)COC(C)=O.C=CCCCCCCCCCCCC(O)CC(O)COC(C)=O` (stereo unspecified), the relative growth came to 1.03.

`CCN(CC)CCOCCOC(=O)C1(c2ccccc2)CCCC1.O=C(O)CC(O)(CC(=O)O)C(=O)O` registered a relative growth of 1.08.

`CN(C)CCC(c1ccc(Cl)cc1)c1ccccn1.O=C(O)C=CC(=O)O` (stereo unspecified) returned a relative growth of 0.967.

Take `CCCCCCc1ccc(O)cc1O.Nc1c2ccccc2nc2ccccc12`: the relative growth was 0.591.

`Cl.N[C@H](Cc1ccccc1)C(=O)O` had a relative growth of 1.

The compound `O=C(O)C(O)C(O)C(=O)O.OCc1cccnc1` (stereo unspecified) returned a relative growth of 1.06.

Compound `CNCC(O)C(O)C(O)C(O)CO.Cc1c(Nc2ncccc2C(=O)O)cccc1C(F)(F)F` gave a relative growth of 1.04.

Compound `CCCCCNC(=N)NN=Cc1c[nH]c2ccc(OC)cc12.O=C(O)C=CC(=O)O` came in with a relative growth of 0.879.

On to `CCN(CC)CCOCCOC(=O)C(CC)(CC)c1ccccc1.O=C(O)CC(O)(CC(=O)O)C(=O)O`, for which the relative growth is 1.1.

`CN1CCCN=C1C=Cc1cccs1.O=C(O)c1cc2ccccc2c(Cc2c(O)c(C(=O)O)cc3ccccc23)c1O` had a relative growth of 1.13.

For `CCC1OC(=O)CC(O)C(C)C(OC2OC(C)C(OC3CC(C)(O)C(O)C(C)O3)C(N(C)C)C2O)C(CC=O)CC(C)C(=O)C=CC(C)=CC1COC1OC(C)C(O)C(OC)C1OC.O=C(O)C(O)C(O)C(=O)O` (stereo unspecified), the relative growth amounted to 1.09.

As for `CC(=O)OC1CC2(C)C(CC(O)C3C4(C)CCC(O)C(C)C4CCC32C)C1=C(CCC=C(C)C)C(=O)O` (stereo unspecified), the relative growth turned out to be 1.12.

On to `NNC(=O)c1ccncc1.Nc1ccc(C(=O)O)c(O)c1`, for which the relative growth was 0.943.

`O=C(O)CCC(=O)O.O=C(OC1CN2CCC1CC2)N1CCc2ccccc2C1c1ccccc1` (stereo unspecified) returned a relative growth of 1.02.

Compound `CCC(=O)OC1C(OC2C(C)C(OC3CC(C)(OC)C(O)C(C)O3)C(C)C(=O)OC(CC)C(C)(O)C(O)C(C)C(=O)C(C)CC2(C)O)OC(C)CC1N(C)C.CCCCCCCCCCCCOS(=O)(=O)O` (stereo unspecified) returned a relative growth of 0.953.

`Oc1ccc(Cl)c2cccnc12` registered a relative growth of 0.421.

For `CN1CCc2nc(C(=O)NC3CC(C(=O)N(C)C)CCC3NC(=O)C(=O)Nc3ccc(Cl)cn3)sc2C1.Cc1ccc(S(=O)(=O)O)cc1.O` (stereo unspecified), the relative growth came to 1.01.

For `CC(=O)c1ccc2c(c1)N(CCCN1CCN(CCO)CC1)c1ccccc1S2.O=C(O)C=CC(=O)O`, the relative growth stood at 1.17.

`CC(=O)OCC(=O)C1(O)C(C)CC2C3CCC4=CC(=O)C=CC4(C)C3(F)C(O)CC21C` (stereo unspecified): the relative growth came out at 0.913.

`OCC(O)C(O)C(OC1OC(CO)C(O)C(O)C1O)C(O)CO` (stereo unspecified) returned a relative growth of 0.991.

Compound `CC1CC2C3CCC4=CC(=O)C=CC4(C)C3(F)C(O)CC2(C)C1(O)C(=O)COP(=O)([O-])[O-].[Na+].[Na+]` (stereo unspecified) came in with a relative growth of 1.1.

Consider `CN1C(C)(C)CCCC1(C)C.O=C(O)C(O)C(O)C(=O)O`, for which the relative growth came out at 0.993.

With `CN(C)CCN(Cc1ccccc1)c1ccccn1.O=C(O)CC(O)(CC(=O)O)C(=O)O`, the relative growth turned out to be 0.763.

For the compound `CCC(=C(c1ccccc1)c1ccc(OCCN(C)C)cc1)c1ccccc1.O=C(O)CC(O)(CC(=O)O)C(=O)O`, the relative growth stood at 0.642.
